# Laboratory results from the supplement of paper PMC11732987, “Enantioselective OTUD7B fragment discovery through chemoproteomics screening and high-throughput optimisation” (Communications Chemistry, 2025).
# A number with no mark means an inactive call.
# What was measured:
# Test in all cases: log2 ratio of Biotin-Ahx-Ub-VS probe labelling (fragment/DMSO); higher = less target engagement (more negative = stronger competition), active = hit call of the paper (q ≤ 0.05, log2 ratio ≤ -1)
# Conditions in all cases: compound concentration: 200 uM; treatment time: 3 h
# ALG13 = molecular target: T1, ALG13 (UniProt Q9NP73)
# T1 sequence (whole entry): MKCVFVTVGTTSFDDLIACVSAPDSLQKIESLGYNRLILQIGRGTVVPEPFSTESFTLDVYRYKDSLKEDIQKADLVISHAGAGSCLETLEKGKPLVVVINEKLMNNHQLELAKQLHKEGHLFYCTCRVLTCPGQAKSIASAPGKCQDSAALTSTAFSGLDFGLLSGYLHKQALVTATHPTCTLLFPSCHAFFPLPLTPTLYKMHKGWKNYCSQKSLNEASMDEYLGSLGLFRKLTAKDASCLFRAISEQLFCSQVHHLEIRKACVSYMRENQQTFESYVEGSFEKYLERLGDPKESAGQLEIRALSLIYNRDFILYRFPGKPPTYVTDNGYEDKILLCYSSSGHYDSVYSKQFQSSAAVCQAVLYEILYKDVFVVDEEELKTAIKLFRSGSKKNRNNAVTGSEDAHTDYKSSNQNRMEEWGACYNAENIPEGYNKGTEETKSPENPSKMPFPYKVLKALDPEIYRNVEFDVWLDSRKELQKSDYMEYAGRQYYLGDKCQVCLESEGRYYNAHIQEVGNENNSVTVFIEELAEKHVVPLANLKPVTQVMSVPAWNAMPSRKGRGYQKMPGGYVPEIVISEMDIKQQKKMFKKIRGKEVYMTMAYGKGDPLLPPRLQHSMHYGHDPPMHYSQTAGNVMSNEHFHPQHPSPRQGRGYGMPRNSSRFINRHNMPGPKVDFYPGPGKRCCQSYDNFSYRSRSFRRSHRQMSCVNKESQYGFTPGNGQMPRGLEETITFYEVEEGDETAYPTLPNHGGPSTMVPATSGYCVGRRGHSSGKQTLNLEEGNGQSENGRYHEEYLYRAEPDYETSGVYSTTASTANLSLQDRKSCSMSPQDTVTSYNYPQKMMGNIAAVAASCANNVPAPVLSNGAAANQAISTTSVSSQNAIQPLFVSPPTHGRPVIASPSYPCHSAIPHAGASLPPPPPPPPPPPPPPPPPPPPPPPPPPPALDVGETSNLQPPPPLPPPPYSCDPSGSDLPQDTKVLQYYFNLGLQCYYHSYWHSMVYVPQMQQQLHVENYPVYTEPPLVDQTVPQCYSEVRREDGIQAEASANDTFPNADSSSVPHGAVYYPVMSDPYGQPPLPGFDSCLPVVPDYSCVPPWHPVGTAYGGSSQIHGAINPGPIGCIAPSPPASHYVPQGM
# Summary of the method: (§1)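 Using Biotin-Ahx-Ub-VS at 0.5 µM final for 1 h, DUBs were labelled in HEK293T lysate (495 µg per sample) that had first been treated in triplicate with fragment at 200 µM or vehicle for 3 h. NeutrAvidin enrichment, LysC and trypsin digestion and diaPASEF LC-MS/MS followed. Spectronaut label-free quantities were global-median-normalised. Values are average log2 fragment/vehicle ratios by unpaired t-test, using proteins with ≥2 unique peptides.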
# ATXN3 = ATXN3 (UniProt P54252)
# Sequence of ATXN3 (P54252 whole entry): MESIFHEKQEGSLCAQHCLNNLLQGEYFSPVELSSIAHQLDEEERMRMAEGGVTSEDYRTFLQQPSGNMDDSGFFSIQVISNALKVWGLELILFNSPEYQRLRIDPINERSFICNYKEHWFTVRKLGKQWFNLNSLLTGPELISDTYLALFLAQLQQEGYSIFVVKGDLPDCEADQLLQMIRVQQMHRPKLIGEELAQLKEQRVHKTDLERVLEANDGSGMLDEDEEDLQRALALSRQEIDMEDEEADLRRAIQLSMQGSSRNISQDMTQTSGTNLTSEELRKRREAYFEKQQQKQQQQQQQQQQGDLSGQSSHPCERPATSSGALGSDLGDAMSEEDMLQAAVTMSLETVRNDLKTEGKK
# Summary of the method: as §1
# BAP1 = molecular target: T2, BAP1 (UniProt Q92560)
# T2 sequence (whole entry): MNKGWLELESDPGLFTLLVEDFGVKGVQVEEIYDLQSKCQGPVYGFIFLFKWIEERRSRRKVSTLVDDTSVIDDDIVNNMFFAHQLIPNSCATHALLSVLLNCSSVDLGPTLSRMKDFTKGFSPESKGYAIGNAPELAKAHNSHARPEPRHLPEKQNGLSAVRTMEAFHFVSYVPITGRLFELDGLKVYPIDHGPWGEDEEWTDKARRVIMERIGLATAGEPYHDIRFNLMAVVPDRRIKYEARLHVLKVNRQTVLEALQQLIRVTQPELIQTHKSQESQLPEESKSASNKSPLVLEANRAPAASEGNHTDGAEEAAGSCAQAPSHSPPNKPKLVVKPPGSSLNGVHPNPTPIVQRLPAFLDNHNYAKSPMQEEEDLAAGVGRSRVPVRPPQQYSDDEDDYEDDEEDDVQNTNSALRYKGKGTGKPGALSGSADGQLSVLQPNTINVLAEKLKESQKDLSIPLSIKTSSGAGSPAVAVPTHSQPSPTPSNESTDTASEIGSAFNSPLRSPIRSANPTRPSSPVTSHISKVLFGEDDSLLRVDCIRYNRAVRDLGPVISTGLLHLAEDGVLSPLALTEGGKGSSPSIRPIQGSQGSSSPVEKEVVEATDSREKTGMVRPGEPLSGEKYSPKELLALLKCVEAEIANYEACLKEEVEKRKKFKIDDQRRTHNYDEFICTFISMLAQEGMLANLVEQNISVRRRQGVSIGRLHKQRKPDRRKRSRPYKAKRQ
# Summary of the method: as §1
# EIF3F = EIF3F (UniProt O00303)
# Sequence of EIF3F (O00303 whole entry): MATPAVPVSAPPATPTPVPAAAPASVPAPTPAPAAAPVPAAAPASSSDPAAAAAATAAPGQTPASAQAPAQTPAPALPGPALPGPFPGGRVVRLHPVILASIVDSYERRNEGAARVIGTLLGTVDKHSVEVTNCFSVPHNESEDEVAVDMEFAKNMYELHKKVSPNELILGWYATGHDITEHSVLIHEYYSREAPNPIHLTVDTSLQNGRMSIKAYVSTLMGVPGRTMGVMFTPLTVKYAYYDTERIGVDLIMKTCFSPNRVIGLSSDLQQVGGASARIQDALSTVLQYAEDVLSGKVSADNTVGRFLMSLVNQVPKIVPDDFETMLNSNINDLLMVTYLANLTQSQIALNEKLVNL
# Summary of the method: as §1
# EIF3H = EIF3H (UniProt O15372)
# Sequence of EIF3H (O15372 whole entry): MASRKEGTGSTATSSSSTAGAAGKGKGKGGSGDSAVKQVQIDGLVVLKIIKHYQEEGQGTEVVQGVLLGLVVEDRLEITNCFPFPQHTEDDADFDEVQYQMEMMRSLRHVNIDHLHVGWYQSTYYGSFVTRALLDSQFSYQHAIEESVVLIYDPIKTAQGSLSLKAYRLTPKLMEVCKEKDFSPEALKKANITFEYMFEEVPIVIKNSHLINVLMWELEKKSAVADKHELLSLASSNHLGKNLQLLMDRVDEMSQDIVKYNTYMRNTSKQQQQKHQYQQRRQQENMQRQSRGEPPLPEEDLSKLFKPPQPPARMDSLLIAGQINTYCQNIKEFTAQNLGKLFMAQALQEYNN
# Summary of the method: as §1
# FAM105A = molecular target: T3, FAM105A (UniProt Q9NUU6)
# T3 sequence (whole entry): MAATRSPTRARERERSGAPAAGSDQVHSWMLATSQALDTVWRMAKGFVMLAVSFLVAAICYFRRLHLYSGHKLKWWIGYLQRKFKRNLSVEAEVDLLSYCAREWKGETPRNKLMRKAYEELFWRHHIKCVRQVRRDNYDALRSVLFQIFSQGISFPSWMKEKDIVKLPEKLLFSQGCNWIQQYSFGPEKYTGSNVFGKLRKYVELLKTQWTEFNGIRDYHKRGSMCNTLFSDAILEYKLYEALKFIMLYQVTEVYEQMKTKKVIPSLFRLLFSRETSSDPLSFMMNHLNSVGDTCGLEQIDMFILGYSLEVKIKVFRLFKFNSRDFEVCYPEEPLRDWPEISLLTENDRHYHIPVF
# Summary of the method: as §1
# OTUB1 = OTUB1 (UniProt Q96FW1)
# Sequence of OTUB1 (Q96FW1 whole entry): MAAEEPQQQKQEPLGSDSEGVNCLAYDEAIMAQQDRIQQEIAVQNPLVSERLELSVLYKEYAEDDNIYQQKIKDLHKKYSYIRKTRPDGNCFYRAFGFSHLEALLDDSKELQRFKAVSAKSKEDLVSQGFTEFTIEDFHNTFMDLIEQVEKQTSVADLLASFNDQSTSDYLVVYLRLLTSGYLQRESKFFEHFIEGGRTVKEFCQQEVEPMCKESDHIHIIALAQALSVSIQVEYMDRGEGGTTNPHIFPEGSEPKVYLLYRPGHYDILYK
# Summary of the method: as §1
# OTUD4 = molecular target: T4, OTUD4 (UniProt Q01804)
# T4 sequence (whole entry): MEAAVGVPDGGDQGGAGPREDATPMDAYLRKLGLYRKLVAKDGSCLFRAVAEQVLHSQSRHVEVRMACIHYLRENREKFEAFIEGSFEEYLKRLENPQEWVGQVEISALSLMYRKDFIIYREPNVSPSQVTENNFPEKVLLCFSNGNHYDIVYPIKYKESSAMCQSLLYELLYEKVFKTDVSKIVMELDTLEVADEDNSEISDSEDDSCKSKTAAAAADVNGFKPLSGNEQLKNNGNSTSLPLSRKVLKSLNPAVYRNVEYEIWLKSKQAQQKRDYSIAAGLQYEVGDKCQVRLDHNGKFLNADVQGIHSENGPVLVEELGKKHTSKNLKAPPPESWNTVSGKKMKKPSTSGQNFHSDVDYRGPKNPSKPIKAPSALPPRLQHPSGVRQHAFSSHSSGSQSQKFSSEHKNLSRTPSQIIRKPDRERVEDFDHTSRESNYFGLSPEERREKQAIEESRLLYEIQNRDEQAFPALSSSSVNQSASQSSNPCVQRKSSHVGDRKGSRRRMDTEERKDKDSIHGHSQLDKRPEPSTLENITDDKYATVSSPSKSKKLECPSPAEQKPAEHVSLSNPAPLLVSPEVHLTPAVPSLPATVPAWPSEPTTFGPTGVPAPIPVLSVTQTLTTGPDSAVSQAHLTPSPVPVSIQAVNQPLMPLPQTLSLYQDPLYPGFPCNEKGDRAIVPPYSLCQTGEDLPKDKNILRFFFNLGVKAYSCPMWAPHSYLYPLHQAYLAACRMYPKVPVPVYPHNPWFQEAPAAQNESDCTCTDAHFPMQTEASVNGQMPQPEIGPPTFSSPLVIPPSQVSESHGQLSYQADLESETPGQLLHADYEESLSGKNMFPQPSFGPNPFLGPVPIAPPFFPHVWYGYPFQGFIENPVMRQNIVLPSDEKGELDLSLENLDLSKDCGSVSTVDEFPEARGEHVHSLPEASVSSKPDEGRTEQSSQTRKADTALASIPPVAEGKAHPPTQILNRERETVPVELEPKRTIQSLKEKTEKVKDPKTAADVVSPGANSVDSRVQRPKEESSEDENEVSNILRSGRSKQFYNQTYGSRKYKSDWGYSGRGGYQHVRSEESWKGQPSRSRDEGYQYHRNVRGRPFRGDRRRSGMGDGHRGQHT
# Summary of the method: as §1
# OTUD5 = molecular target: T5, OTUD5 (UniProt Q96G74)
# T5 sequence (whole entry): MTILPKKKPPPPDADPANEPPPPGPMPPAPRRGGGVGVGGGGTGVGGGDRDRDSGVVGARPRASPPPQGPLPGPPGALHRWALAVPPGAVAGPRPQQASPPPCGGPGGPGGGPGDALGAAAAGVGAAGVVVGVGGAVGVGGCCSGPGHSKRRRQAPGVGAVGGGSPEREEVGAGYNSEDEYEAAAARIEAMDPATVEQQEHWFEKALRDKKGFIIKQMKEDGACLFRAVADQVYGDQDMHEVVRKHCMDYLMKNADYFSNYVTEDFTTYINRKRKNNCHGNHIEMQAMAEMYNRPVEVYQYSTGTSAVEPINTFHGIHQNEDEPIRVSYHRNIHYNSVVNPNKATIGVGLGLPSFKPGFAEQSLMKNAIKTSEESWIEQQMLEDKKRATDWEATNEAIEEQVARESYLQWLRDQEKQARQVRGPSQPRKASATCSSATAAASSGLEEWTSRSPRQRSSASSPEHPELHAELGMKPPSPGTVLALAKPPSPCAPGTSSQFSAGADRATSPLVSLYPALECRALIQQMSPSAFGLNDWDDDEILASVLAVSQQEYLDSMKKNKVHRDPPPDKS
# Summary of the method: as §1
structure (smiles),measurement,setting,value
CC(NC(=O)CCl)c1csc(-c2ccccc2)n1.Cl (centres undefined),log2 ratio of Biotin-Ahx-Ub-VS probe labelling,ALG13,0.0117
same,log2 ratio of Biotin-Ahx-Ub-VS probe labelling,ATXN3,-0.556
same,log2 ratio of Biotin-Ahx-Ub-VS probe labelling,BAP1,-3.84 (active)
same,log2 ratio of Biotin-Ahx-Ub-VS probe labelling,EIF3F,-0.0347
same,log2 ratio of Biotin-Ahx-Ub-VS probe labelling,EIF3H,-0.03
same,log2 ratio of Biotin-Ahx-Ub-VS probe labelling,FAM105A,0.268
same,log2 ratio of Biotin-Ahx-Ub-VS probe labelling,OTUB1,-0.0384
same,log2 ratio of Biotin-Ahx-Ub-VS probe labelling,OTUD4,-1.31 (active)
same,log2 ratio of Biotin-Ahx-Ub-VS probe labelling,OTUD5,-0.527
